# Targets with a hit are over-represented here; the source holds about 7,900 in all. About 0.6% of all pairs of compound and target were hits. Unmarked numbers belong to inactive results.
# Assays:
# Experiment in all cases: log2 fold change, soluble protein after heating vs DMSO (PISA); higher = thermal stabilisation; K562 cells, 10 uM, 30 min; active = over 0.2 and 3.5 SD of the protein, either way, in both replicates (recomputed)
# erlotinib = compound: C#Cc1cccc(Nc2ncnc3cc(OCCOC)c(OCCOC)cc23)c1 [erlotinib]
# Method in brief: (§1)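 K562 cells (2×10^6 cells/mL) were treated with 10 μM compound for 30 min, and aliquots were heated for 3 min over 48°C-58°C. Pooled aliquots were extracted in PBS with 0.5% NP-40 at 4°C, and the supernatant after 21,000xg for 90 min was measured by TMTpro 16plex LC-MS/MS with channel sums equalised. Reported thermal stability, relative to control samples and from duplicates, is a log2 fold change.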
# [1] = compound: C/C(=N\NC(=O)C1=CC(=CC=C1)S(=O)(=O)N2CCOCC2)/C3=C(C=CC(=C3)Cl)O
# Method in brief: as §1
# [2] = compound: C1=CC(=C(C=C1Cl)C2=NC3=NC=CN=C3C(=N2)NC4=CC=NC=C4)F
# Method in brief: as §1
# [3] = compound: C1=CC(=CC=C1C2=NC3=C(N2)C=C(C=C3)C(=O)N)OC4=CC=C(C=C4)Cl
# Method in brief: as §1
# [4] = compound: C1=CC2=C(C=CC(=C2)/C=C\3/C(=O)NC(=NCC4=CC=CS4)S3)N=C1
# Method in brief: as §1
# [5] = compound: C1=CC2=NC=CN=C2C=C1/C=C/3\C(=O)NC(=O)S3
# Method in brief: as §1
# [6] = compound: C1=CC=C(C=C1)C2=NC(=C(N2)C3=CC=NC=C3)C4=CC(=C(C=C4)Cl)O
# Method in brief: as §1
# [7] = compound: C1=CC=C2C(=C1)C3=NNC4=CC=CC(=C43)C2=O
# Method in brief: as §1
# [8] = compound: C1CCN(C1)C(=O)NC2=CC=CC(=C2)NC3=NC=C(C(=N3)NCCC4=CN=CN4)Br
# Method in brief: as §1
# [9] = compound: C1CN(CCC1(CC2=CC=C(C=C2)Cl)N)C3=NC=NC4=C3C=CN4
# Method in brief: as §1
# UniProt O00506, sequence (O00506 whole entry, looked up): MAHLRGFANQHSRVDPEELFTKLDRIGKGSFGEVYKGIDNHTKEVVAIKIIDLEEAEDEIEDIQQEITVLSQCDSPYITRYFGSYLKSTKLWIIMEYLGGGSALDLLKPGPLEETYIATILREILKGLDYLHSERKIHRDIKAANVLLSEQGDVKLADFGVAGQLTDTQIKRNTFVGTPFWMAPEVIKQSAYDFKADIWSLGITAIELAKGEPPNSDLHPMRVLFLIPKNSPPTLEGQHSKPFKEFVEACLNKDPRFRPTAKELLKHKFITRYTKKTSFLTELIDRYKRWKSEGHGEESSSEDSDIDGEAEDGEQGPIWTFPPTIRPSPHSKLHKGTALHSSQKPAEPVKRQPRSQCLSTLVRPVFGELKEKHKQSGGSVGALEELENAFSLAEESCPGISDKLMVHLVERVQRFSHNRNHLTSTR
# UniProt Q92609, sequence (Q92609 whole entry, looked up): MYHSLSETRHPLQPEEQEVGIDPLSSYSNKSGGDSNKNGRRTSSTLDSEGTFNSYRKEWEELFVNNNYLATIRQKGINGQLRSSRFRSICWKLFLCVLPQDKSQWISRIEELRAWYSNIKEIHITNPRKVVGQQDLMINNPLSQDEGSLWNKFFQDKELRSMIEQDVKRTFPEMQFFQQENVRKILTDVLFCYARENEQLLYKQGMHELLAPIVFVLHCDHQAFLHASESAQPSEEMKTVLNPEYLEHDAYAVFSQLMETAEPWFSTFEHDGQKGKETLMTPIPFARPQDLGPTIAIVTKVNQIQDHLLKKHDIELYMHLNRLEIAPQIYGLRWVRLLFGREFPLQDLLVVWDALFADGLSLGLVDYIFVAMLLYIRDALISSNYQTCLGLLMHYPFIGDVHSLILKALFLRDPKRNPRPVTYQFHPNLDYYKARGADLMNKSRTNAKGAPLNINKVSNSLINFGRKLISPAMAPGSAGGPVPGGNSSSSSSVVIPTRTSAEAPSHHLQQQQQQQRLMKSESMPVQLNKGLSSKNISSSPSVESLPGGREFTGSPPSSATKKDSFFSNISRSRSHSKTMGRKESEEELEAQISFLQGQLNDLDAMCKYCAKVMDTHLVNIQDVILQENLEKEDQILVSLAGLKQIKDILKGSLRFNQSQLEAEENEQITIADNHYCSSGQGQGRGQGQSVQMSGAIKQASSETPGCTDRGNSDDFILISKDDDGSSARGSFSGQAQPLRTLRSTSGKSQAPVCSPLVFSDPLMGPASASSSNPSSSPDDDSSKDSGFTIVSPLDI
# UniProt Q92544, sequence (Q92544 whole entry, looked up): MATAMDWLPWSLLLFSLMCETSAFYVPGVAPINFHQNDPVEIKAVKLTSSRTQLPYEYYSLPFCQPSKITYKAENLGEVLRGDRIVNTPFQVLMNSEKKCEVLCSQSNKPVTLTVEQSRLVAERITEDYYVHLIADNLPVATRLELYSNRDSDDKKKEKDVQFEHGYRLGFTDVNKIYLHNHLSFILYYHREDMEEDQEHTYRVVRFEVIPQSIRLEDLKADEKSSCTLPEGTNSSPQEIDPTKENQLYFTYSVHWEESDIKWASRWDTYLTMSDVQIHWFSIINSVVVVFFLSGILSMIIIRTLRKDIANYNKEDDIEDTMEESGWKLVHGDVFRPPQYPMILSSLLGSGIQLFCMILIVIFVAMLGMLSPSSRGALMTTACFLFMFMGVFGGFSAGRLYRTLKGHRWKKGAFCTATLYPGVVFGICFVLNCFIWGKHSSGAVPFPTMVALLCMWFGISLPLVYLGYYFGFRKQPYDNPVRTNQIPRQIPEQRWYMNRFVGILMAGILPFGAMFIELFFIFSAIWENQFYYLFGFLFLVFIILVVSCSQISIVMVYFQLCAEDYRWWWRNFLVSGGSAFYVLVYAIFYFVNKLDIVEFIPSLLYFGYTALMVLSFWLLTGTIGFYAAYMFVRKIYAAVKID
# UniProt Q13395, sequence (Q13395 whole entry, looked up): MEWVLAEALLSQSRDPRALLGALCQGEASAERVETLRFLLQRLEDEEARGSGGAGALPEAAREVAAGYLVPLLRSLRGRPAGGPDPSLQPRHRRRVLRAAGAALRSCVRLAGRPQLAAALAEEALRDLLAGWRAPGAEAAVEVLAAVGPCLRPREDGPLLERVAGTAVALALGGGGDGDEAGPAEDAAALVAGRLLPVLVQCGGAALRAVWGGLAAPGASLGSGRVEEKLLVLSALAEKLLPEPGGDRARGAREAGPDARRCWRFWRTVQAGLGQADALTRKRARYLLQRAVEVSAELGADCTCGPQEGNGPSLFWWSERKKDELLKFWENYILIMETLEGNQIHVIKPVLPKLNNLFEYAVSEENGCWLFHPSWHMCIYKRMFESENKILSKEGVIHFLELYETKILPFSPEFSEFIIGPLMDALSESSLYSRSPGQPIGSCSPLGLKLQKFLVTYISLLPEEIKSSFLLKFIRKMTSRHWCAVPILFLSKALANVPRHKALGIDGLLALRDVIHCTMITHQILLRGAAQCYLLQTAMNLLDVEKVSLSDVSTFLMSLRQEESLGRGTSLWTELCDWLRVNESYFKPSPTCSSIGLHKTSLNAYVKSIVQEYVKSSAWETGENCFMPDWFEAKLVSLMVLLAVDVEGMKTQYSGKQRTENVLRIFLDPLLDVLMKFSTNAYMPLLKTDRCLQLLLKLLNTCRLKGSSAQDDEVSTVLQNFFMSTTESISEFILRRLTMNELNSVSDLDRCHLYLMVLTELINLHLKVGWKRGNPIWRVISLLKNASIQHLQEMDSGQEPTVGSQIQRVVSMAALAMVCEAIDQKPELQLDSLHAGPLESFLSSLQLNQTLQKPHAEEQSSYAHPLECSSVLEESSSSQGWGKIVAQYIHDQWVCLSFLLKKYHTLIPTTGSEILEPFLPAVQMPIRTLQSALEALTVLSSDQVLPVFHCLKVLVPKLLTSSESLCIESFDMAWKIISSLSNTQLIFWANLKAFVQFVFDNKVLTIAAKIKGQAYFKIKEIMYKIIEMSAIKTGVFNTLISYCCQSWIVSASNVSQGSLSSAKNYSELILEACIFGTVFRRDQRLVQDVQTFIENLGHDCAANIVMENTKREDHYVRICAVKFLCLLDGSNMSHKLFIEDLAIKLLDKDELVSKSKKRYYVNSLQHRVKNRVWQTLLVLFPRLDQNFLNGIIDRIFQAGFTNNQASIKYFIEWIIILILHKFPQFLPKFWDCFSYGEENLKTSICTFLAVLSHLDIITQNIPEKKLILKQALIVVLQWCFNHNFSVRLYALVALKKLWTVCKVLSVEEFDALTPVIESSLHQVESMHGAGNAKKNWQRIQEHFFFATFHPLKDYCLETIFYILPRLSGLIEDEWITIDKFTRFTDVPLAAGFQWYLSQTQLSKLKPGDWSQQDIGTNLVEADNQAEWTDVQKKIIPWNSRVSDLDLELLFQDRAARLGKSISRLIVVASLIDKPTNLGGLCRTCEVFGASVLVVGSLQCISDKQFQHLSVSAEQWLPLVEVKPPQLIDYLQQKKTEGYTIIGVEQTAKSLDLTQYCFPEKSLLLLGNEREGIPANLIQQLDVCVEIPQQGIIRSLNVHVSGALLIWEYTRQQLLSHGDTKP
# UniProt Q93075, sequence (Q93075 whole entry, looked up): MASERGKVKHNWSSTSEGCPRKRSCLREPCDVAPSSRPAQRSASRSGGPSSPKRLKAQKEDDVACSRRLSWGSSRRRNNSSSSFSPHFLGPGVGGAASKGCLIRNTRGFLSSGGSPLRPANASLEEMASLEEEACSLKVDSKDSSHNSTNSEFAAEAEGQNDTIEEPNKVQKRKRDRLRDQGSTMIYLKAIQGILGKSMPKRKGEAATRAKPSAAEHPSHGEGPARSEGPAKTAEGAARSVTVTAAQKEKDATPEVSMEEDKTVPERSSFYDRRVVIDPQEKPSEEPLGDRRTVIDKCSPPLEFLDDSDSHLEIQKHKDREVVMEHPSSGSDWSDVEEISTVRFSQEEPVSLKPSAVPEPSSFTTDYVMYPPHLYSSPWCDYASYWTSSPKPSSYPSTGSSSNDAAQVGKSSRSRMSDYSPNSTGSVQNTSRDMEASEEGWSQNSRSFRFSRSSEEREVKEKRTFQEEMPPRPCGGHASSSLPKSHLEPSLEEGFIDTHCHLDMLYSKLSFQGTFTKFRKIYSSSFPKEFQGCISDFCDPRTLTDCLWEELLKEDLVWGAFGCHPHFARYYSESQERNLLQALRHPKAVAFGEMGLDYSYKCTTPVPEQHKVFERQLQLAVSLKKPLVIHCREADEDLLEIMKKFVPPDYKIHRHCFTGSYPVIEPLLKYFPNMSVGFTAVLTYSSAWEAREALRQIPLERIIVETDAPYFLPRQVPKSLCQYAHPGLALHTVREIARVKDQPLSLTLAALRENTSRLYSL
# UniProt Q99523, sequence (Q99523 whole entry, looked up): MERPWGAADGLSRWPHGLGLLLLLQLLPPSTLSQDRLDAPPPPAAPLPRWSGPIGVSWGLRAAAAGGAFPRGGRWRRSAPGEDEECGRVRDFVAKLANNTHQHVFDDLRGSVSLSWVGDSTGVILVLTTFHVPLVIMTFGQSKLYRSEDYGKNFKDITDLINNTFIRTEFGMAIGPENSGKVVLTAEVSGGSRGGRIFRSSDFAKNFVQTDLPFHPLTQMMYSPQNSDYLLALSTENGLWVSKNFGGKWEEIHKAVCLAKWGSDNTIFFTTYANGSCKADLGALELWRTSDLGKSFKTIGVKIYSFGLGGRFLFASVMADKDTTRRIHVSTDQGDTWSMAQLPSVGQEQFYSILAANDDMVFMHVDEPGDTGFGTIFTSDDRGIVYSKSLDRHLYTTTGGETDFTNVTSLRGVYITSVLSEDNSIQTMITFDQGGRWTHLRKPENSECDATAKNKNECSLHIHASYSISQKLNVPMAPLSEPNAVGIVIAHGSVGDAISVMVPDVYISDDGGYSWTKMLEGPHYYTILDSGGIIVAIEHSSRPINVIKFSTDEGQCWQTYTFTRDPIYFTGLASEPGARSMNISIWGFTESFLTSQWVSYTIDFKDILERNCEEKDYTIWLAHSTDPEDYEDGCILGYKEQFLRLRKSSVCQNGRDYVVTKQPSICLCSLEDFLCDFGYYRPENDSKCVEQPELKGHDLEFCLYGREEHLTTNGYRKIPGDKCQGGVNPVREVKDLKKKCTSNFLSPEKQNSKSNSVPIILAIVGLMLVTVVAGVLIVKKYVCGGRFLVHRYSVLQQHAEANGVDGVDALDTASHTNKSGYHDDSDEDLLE
Target,log2 fold change (erlotinib),log2 fold change [1],log2 fold change [2],log2 fold change [3],log2 fold change [4],log2 fold change [5],log2 fold change [6],log2 fold change [7],log2 fold change [8],log2 fold change [9]
STEAP3 isoform 2 (UniProt Q658P3),0.053,0.038,0.017,-0.019,0.053,0.02,-0.008,0.004,-0.036,0.032
SRSF7 (UniProt Q16629),0.083,-0.043,-0.292,0.063,-0.154,-0.032,-0.135,-0.037,0.084,-0.063
SMC5 (UniProt Q8IY18),-0.041,0.091,-0.091,0.04,0.014,0.005,-0.017,-0.141,0.042,0.116
SPG21 (UniProt Q9NZD8),0.014,0.075,-0.08,0.021,-0.045,0.054,0.103,0.083,-0.032,0.012
SNW1 (UniProt Q13573),-0.047,-0.028,-0.029,0.036,-0.015,0.045,-0.051,-0.001,0.001,0.002
STX7 (UniProt O15400),0.02,-0.029,0.02,0.021,-0.02,0.02,-0.009,-0.007,0,0.056
SLC30A7 (UniProt Q8NEW0),-0.004,0.175,0.062,0.006,-0.086,0.077,0.109,0.004,0.016,0.132
STIM1 (UniProt Q13586),-0.015,0.01,0.043,0.014,0.039,-0.007,-0.025,-0.067,-0.003,0.016
TBC1D5 isoform 2 (UniProt Q92609),0.019,0.111,-0.03,-0.041,0.044,0.032,-0.049,0.027,-0.003,-0.078
SPR (UniProt P35270),0.018,-0.089,-0.01,0.005,0.115,0.016,0.732 (active),0.096,0.02,0.034
SYK (UniProt P43405),0.06,0.144,-0.019,0.038,0.031,-0.095,0.131,–,-0.042,0.074
STK25 (UniProt O00506),0.081,0.011,0.062,-0.009,0.021,0.041,-0.025,-0.007,0.026,0.011
SLC35B4 (UniProt Q969S0),-0.055,0.194,-0.033,0.105,0.085,0.024,–,-0.243,-0.015,-0.231
TARBP1 (UniProt Q13395),0.015,0.062,0.023,0.027,-0.091,0.065,-0.022,0.012,-0.085,0.019
SRPRA (UniProt P08240),-0.01,0.061,0.073,0.007,0.054,-0.048,0.063,0.003,0.001,0.006
SPAG9 (UniProt O60271),0.018,-0.025,0.034,-0.016,0.028,0.039,-0.016,-0.012,0.015,-0.009
TM9SF4 (UniProt Q92544),-0.015,0.011,-0.006,0.052,-0.054,-0.002,0.008,0.038,-0.012,0.066
SLC27A4 (UniProt Q6P1M0),0.039,0.013,-0.023,0.032,0.082,-0.02,0.002,0.061,-0.017,0.062
SORT1 (UniProt Q99523),0.005,-0.024,0.03,-0.012,0.014,0.034,0.022,-0.018,-0.012,0.06
SQSTM1 (UniProt Q13501),-0.058,-0.008,0.101,0.037,-0.017,0.108,-0.004,0.02,-0.135,-0.045
SRSF3 (UniProt P84103),-0.074,-0.03,-0.35,0.053,-0.074,-0.009,-0.003,0.006,0.097,-0.107
SSR4 (UniProt P51571),-0.016,0.055,0.041,0.051,0.059,0.007,-0.031,-0.002,0,-0.025
SPAST (UniProt Q9UBP0),0.139,0.129,0.032,-0.046,0.06,0.028,0.007,0.064,-0.048,-0.004
TANGO6 (UniProt Q9C0B7),0.208,0.032,-0.003,-0.026,-0.001,0.057,0.025,-0.056,-0.026,0
TEX30 (UniProt Q5JUR7),0.183,0.165,-0.011,-0.013,0.188,0.025,-0.01,0.046,-0.147,-0.029
TAX1BP1 (UniProt Q86VP1),-0.079,-0.005,0.007,0.044,0.035,0.037,-0.044,-0.006,-0.015,-0.027
SMAD9 (UniProt O15198),-0.001,0.086,0.101,-0.055,0,-0.012,-0.111,-0.098,0.113,-0.076
TERF2IP (UniProt Q9NYB0),-0.046,0,-0.016,-0.003,0.022,0.049,-0.038,-0.074,-0.047,-0.006
TATDN2 (UniProt Q93075),0.071,-0.062,-0.016,-0.013,0.043,-0.052,–,0.003,-0.121,0.06
TARS2 (UniProt Q9BW92),0.042,-0.721 (active),0.021,0.003,0.086,0.038,-0.03,0.003,0.001,-0.058
